According to PubChem BioAssay AID1159580 (chemical genetic matrix, 2015):
Several values for one entry are separate records, joined by “and”; a condition that tells them apart may be missing. Identical values can stand only once. The whole screen tested about 5,500 compounds, of which about 2,000 (36%) were called active. Another 18% or so got no clear call; they are omitted. Rule as the data show it: active = normalized growth mostly below about 0.91 (no sharp cut-off); inconclusive = no clear call, values can overlap the other calls; inactive = mostly above about 0.92. This is one part of the list.

Assay: chemical genetic growth profiling, strain panel (AID 1159580);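 also: tested at 20 µM; growth read once vehicle control cultures reached saturation at 30 °C; 1 = growth at the plate median or of vehicle wells; lower values mean less growth of the strain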
Details: S. cerevisiae deletion strains, growth OD

Measured: normalized growth

CCCCOc1cc(C(=O)NCCN(CC)CC)c2ccccc2n1
inactive: locus YAL021C, strain ccr4, active compounds read low 0.956 | locus YAL026C, strain drs2, active compounds read low 0.986 | locus YAL030W, strain snc1, active compounds read low 0.972 | locus YBL061C, strain skt5, active compounds read low 0.97 | locus YBR009C, strain hhf1, active compounds read low 0.97 | locus YBR021W, strain FUR4, active compounds read low 1.02 | locus YBR023C, strain chs3, active compounds read low 0.977 | locus YBR171W, strain sec66, active compounds read low 0.947 | locus YBR229C, strain ROT2, active compounds read low 1.01 | locus YBR231C, strain swc5, active compounds read low 0.959 | locus YBR279W, strain paf1, active compounds read low 0.998 | locus YCL011C, strain gbp2, active compounds read low 0.987 | locus YCL016C, strain dcc1, active compounds read low 1.01 | locus YCL029C, strain bik1, active compounds read low 1.01 | locus YCL061C, strain MRC1, active compounds read low 0.967 | locus YCL069W, strain vba3, active compounds read low 0.984 | locus YCR088W, strain abp1, active compounds read low 0.954 | locus YDL005C, strain med2, active compounds read low 0.972 | locus YDL035C, strain GPR1, active compounds read low 1.03 | locus YDL040C, strain nat1, active compounds read low 0.96 | locus YDL074C, strain BRE1, active compounds read low 1 | locus YDL101C, strain DUN1, active compounds read low 1 | locus YDL134C, strain PPH21, active compounds read low 1.03 | locus YDL185W, strain tfp1, active compounds read low 1.01 | locus YDL192W, strain arf1, active compounds read low 1 | locus YDR001C, strain nth1, active compounds read low 0.933 | locus YDR069C, strain doa4, active compounds read low 0.932 | locus YDR101C, strain arx1, active compounds read low 1.01 | locus YDR137W, strain rgp1, active compounds read low 1.02 | locus YDR159W, strain sac3, active compounds read low 0.973 | locus YDR162C, strain NBP2, active compounds read low 1.01 | locus YDR195W, strain ref2 0.932 | locus YDR297W, strain sur2, active compounds read low 0.966 | locus YDR318W, strain mcm21, active compounds read low 0.984 | locus YDR334W, strain swr1, active compounds read low 0.925 | locus YDR335W, strain msn5, active compounds read low 0.942 | locus YDR388W, active compounds read low 0.995 | locus YDR392W, strain spt3, active compounds read low 1.05 | locus YDR502C, strain sam2, active compounds read low 0.996 | locus YEL003W, strain gim4, active compounds read low 0.959 | locus YEL037C, strain rad23, active compounds read low 0.968 | locus YEL061C, strain CIN8 (second series), active compounds read low 0.941 | locus YEL061C, strain CIN8, active compounds read low 1 | locus YER015W, strain faa2, active compounds read low 0.973 | locus YER016W, strain bim1, active compounds read low 1.01 | locus YER110C, active compounds read low 1 | locus YER111C, strain swi4, active compounds read low 0.966 | locus YER155C, strain BEM2 (second series), active compounds read low 0.886 | locus YER155C, strain BEM2, active compounds read low 0.998 | locus YER167W, strain BCK2, active compounds read low 1 | locus YFR010W, strain ubp6, active compounds read low 0.94 | locus YGL078C, strain dbp3, active compounds read low 0.995 | locus YGL086W, strain mad1, active compounds read low 0.992 | locus YGL167C, strain pmr1, active compounds read low 0.939 | locus YGL173C, strain kem1, active compounds read low 0.966 | locus YGL227W, strain vid30, active compounds read low 0.956 | locus YGL240W, strain doc1, active compounds read low 0.92 | locus YGL248W, strain PDE1, active compounds read low 0.999 | locus YGL253W, strain hxk2, active compounds read low 0.995 | locus YGR078C, strain PAC10, active compounds read low 1 | locus YGR135W, strain pre9, active compounds read low 0.977 | locus YGR252W, strain gcn5, active compounds read low 0.914 | locus YHR013C, strain ard1, active compounds read low 1.01 | locus YHR027C, strain rpn1, active compounds read low 0.973 | locus YHR030C, strain SLT2, active compounds read low 1.01 and 1.04 | locus YHR079C, strain IRE1 (second series), active compounds read low 0.982 | locus YHR079C, strain IRE1, active compounds read low 1.02 | locus YHR094C, strain hxt1, active compounds read low 0.991 | locus YHR129C, strain ARP1, active compounds read low 1.01 | locus YHR142W, strain chs7, active compounds read low 0.974 | locus YHR200W, strain rpn10, active compounds read low 0.998 | locus YIL066C, strain RNR3, active compounds read low 1.01 | locus YIL073C, strain SPO22, active compounds read low 1.03 | locus YIL125W, strain kgd1, active compounds read low 0.997 | locus YIR030C, strain dcg1, active compounds read low 0.993 | locus YJL092W, strain hpr5, active compounds read low 0.979 | locus YJL095W, strain BCK1 (second series), active compounds read low 0.966 | locus YJL095W, strain BCK1, active compounds read low 0.988 and 1.04 | locus YJL115W, strain asf1, active compounds read low 0.94 | locus YJL129C, strain trk1, active compounds read low 0.939 | locus YJL134W, strain LCB3, active compounds read low 1 | locus YJL154C, strain vps35, active compounds read low 0.942 | locus YJL164C, strain tpk1, active compounds read low 1 | locus YJL166W, strain qcr8, active compounds read low 0.937 | locus YJL168C, strain set2, active compounds read low 0.997 | locus YJL187C, strain SWE1 (second series), active compounds read low 0.999 | locus YJR043C, strain POL32, active compounds read low 1.02 | locus YJR066W, strain TOR1, active compounds read low 0.968
